# Measurements as given in the supplement of paper PMC7724964.
# T1: MDM4 26-106 SWIB (domain begin residue: 26, domain end residue: 106), O15151
# T1 chain: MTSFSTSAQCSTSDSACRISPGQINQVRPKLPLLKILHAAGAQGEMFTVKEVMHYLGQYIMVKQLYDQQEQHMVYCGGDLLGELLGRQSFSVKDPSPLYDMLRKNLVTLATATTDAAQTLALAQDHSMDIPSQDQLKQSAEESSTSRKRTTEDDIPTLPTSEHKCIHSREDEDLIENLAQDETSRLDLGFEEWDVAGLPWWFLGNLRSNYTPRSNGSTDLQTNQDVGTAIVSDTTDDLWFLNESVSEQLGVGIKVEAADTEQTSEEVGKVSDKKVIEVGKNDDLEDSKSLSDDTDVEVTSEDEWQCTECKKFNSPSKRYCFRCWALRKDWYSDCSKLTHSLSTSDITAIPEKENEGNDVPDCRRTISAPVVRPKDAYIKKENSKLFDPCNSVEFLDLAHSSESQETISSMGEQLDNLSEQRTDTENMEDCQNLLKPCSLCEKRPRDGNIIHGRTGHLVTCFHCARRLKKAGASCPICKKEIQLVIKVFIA
# T2: SND1 650-910 TUDOR+SNase (domain begin residue: 650, domain end residue: 910), Q7KZF4
# T2 chain: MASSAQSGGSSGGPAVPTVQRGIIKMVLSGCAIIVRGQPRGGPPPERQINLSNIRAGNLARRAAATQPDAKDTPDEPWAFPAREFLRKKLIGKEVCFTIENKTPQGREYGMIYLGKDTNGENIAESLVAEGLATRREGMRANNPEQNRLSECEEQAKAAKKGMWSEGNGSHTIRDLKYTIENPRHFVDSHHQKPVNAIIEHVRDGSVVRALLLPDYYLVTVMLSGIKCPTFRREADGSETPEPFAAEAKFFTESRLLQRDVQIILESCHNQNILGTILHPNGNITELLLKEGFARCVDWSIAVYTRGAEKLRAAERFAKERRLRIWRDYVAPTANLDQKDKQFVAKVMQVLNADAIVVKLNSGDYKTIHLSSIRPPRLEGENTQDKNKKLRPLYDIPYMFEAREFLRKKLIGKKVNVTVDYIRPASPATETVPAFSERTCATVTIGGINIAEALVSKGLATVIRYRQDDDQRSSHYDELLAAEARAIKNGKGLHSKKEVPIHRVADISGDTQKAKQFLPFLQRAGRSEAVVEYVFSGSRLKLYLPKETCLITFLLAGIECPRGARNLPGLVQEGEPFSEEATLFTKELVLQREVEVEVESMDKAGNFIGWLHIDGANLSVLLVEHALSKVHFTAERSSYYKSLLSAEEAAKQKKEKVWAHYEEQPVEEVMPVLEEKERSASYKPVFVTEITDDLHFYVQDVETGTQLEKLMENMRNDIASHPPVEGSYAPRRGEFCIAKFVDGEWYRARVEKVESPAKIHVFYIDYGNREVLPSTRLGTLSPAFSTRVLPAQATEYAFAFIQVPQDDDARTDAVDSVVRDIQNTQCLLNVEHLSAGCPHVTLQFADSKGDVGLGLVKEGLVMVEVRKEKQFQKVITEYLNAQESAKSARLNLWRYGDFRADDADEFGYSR
# Target: MAD2L1 2-205 HORMA (domain begin residue: 2, domain end residue: 205), Q13257
# Sequence (Q13257 whole entry): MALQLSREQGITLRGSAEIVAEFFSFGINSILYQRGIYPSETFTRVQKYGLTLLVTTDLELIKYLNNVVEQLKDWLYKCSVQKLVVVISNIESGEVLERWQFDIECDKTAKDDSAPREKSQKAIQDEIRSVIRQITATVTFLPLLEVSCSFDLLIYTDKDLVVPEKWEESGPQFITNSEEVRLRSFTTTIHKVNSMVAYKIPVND
# Experiment: phage ELISA signal ratio (GST-PRM binding over GST background); higher = stronger binding of peptide-phage to the PRM
# In short: (§1)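 Five rounds of selection were carried out against human peptide recognition domains fused to the C-terminus of glutathione S-transferase (GST) and expressed in 96-well plates. The M13 phage library presented randomized hexadecapeptides, cysteine-free and glycine-flanked, on the gene-8 major coat protein. For each value, the phage ELISA signal on the GST-domain fusion was divided by the signal on GST alone.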
row,Binder,phage ELISA signal ratio
1,SWWMLQGPKQMNEIHA,8.75
2,WYIIRGPMWHEPHVIE,8.9
3,SWLRFKAEPPQHIAQL,9
4,VWYHWQPPDSPINVIE,11.6
5,GWFHIAPPPKQAEYTE,12.8
6,TWWHLAGPRSHLTTSY,12.8
7,DSNIWLTRGPVHNTQQ,14.1
8,QHSAMSAVWHFGPMWY,15
9,YSIWMMEPPKVAPKAE,15
10,PQTGHWIKFPKPWLEN,15.5
11,DREQSGWFILRAPVYQ,18.9
12,VWYRFEPAPMPKPHGQ,20.4

# Target: T1, MDM4 26-106 SWIB (domain begin residue: …
# Experiment: as above
# In short: as §1
row,Binder,phage ELISA signal ratio
1,DFAWWWSQMLEAEVNF,12.3
2,IEFMDYWDSLDWMQKV,14.7
3,AVFSQLWEAMPAVDWT,14.9
4,VEHEFLWHWGQIDFMM,16
5,KDFSMWWVELKEVEVS,17.4
6,MPLFMDLWQDMMPTNY,17.9
7,KMELSFWEFWQVLQHE,18
8,YDFSQYWDAIPEQFIV,18.1
9,MVEQQVFWYLWMELMN,19.4
10,TFSESWATLTSTSEWM,20.4
11,MPYAQMQFMDYWQELA,21.3
12,DFMDFWEDATMGLVGT,21.7
13,FTAQDVLSHMSLWEFT,21.7
14,AFWTHWQKLIPPEFQA,26.1
15,FVEMWNDMMFEDWDLV,26.4

# Target: MSH6 89-203 PWWP (domain begin residue: 89, domain end residue: 203), P52701
# Sequence (P52701 whole entry): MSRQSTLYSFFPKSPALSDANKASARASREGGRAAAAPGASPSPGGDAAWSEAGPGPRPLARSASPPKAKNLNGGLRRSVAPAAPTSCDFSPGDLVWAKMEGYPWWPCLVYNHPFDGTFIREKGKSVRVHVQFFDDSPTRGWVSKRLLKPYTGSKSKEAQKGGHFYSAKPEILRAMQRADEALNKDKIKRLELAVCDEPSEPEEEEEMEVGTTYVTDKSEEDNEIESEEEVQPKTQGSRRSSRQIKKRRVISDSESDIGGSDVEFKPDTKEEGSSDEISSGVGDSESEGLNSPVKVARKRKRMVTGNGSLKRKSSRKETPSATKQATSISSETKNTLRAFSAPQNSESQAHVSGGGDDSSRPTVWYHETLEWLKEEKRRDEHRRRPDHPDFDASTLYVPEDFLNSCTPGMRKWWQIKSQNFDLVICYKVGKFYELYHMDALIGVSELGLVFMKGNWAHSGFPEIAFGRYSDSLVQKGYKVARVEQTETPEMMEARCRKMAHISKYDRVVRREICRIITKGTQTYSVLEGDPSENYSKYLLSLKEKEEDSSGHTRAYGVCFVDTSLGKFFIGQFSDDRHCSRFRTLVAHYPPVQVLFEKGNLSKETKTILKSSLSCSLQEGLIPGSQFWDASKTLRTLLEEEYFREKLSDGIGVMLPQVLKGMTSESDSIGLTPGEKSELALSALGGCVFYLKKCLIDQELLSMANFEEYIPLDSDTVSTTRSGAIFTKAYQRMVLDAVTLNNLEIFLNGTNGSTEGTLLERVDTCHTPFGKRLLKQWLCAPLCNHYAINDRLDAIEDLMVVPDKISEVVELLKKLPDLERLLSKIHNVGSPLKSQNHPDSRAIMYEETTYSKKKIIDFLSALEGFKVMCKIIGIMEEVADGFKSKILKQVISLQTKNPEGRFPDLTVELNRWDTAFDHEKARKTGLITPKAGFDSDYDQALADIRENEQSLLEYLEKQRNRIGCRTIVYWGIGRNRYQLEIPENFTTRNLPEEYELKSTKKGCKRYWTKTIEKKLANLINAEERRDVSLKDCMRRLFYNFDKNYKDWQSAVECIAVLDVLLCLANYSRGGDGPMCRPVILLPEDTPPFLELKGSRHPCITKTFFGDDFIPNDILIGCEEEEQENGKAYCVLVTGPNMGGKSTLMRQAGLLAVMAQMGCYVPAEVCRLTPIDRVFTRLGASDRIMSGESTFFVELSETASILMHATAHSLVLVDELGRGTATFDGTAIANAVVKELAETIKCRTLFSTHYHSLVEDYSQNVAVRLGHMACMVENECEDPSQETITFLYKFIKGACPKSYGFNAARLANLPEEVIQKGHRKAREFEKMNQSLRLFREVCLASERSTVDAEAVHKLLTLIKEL
# Experiment: as above
# In short: as §1
row,Binder,phage ELISA signal ratio
1,WYMESLWQPDMMLPKF,2.63
2,MWWYDGEMEKMIMETL,4.31

# Target: T2, SND1 650-910 TUDOR+SNase (domain begin …
# Experiment: as above
# In short: as §1
row,Binder,phage ELISA signal ratio
1,MWWYDGEMEKMIMETL,7.5
